From PubChem BioAssay

Experiment: compound effects on lung adenocarcinoma cell viability – A549, calcein-AM fluorescence, 48 h, basal, profiling panel (AID 1162); further: test concentration not given here
Details: higher = more signal

| Compound | z-score |
| --- | --- |
| Cc1ccc(S[C@]2(C(=O)O)CC(=O)N(Cc3cc(C(F)(F)F)cc(C(F)(F)F)c3)[C@@H]2c2ccc(CO)cc2)cc1 | -0.192 |
| CC(C)Cc1ccc(CN2CC[C@@H](NC(=O)Nc3ccccc3)C2)cc1 | -4.11 |
| C=CC1c2cc(O)c(OC)cc2CCN1Cc1cc2c(cc1Br)OCO2 (stereo unspecified) | -3.63 |
| O=C1O[C@H](c2ccccc2)[C@H](c2ccccc2)N2[C@H]1[C@@H](C(=O)N1CCN(c3ncccn3)CC1)[C@]1(C(=O)Nc3ccc(C#CC4(O)CCCCCC4)cc31)[C@H]2c1ccc(OCCO)cc1 | 0.282 |
| COC(=O)C(CC#Cc1ccc2c(c1)[C@]1(C(=O)N2)[C@H](c2ccccc2OCCO)N2[C@H](c3ccccc3)[C@H](c3ccccc3)OC(=O)[C@H]2[C@@H]1C(=O)NC[C@H](O)c1ccccc1)C(=O)OC | 1.24 |
| Cc1ccccc1C(O)C1C=CC2C(=O)N(C)C(=O)C2N1N(c1ccccc1)c1ccccc1 (stereo unspecified) | -0.665 |
| CCC[C@@H]1C[C@@]1(CCC)[C@@H](NC(=O)OCc1ccccc1)c1ccc(-c2ccccc2)cc1 | -1.15 |
| CN(C)C(=O)C1N=C(c2ccc(OCCCO)cc2)N(c2ccccc2)O1 (stereo unspecified) | 0.676 |
| O=C1O[C@H](c2ccccc2)[C@H](c2ccccc2)N2[C@H]1[C@@H](C(=O)O)[C@]1(C(=O)Nc3ccc(C#CC4=CCCCC4)cc31)[C@H]2c1ccc(O)cc1 | 0.576 |
| C=CCOC(=O)[C@H]1[C@@H]2C(=O)O[C@@H](c3ccccc3)[C@@H](c3ccccc3)N2[C@@H](c2ccc(OCCOC(=O)[C@H]3C[C@H]4C(=O)N[C@@H](CCCCNC(C)=O)C(=O)N4[C@H]3c3ccc(O)cc3)cc2)[C@]12C(=O)Nc1ccccc12 | 1.72 |
| CN1C(=O)C2C=CC(C(O)c3cccc4ccccc34)N(N3CCCCC3)C2C1=O (stereo unspecified) | -0.866 |
| C=CCOC(=O)[C@H]1[C@@H]2C(=O)O[C@@H](c3ccccc3)[C@@H](c3ccccc3)N2[C@@H](c2ccc(OCCOC(=O)[C@@H]3C[C@@H]4C(=O)N5CCC[C@H]5C(=O)N4[C@@H]3c3ccc(O)cc3)cc2)[C@]12C(=O)Nc1ccc(I)cc12 | -0.455 |
| O=C1C2C=CC(C(O)c3ccccc3)N(Nc3ccccc3F)C2C(=O)N1c1ccccc1 (stereo unspecified) | -0.826 |
| CN(C)c1ccc(C(O)C2C=CC3C(=O)N(c4ccccc4)C(=O)C3N2Nc2ccc([N+](=O)[O-])cc2)cc1 (stereo unspecified) | -0.455 |
| [N-]=[N+]=NCc1ccccc1[C@H]1OC(c2ccc(OCCCO)cc2)=N[C@@]1(CCS(=O)(=O)c1ccccc1)C(=O)N1CCCCC1 | 0.481 |
| C=CCOC(=O)[C@H]1[C@@H]2C(=O)O[C@@H](c3ccccc3)[C@@H](c3ccccc3)N2[C@@H](c2ccc(OCCOC(=O)[C@@H]3C[C@@H]4C(=O)N[C@@H](CCCCNC(C)=O)C(=O)N4[C@@H]3c3ccc(O)cc3)cc2)[C@]12C(=O)Nc1ccc(I)cc12 | -0.34 |
| COc1cc2c(cc1OC)CN(C(=O)[C@@H]1[C@H]3C(=O)O[C@H](c4ccccc4)[C@H](c4ccccc4)N3[C@H](c3ccc(OCCO)cc3)[C@@]13C(=O)Nc1ccc(C#CC4(O)CCCCCC4)cc13)CC2 | 2.93 |
| C=C(/C(=C/C[C@H](OC(C)=O)c1ccccc1OCCO)c1cc(C(=O)OC)ccc1OC)C(C)C | -0.297 |

| Compound | z-score |
| --- | --- |
| CCOC(=O)C[C@H]1[C@H](OC(=O)c2cc3ccccc3oc2=O)[C@@H](NC(=O)c2ccc(-c3ccccc3)cc2)c2cc(OCCCO)ccc2N1C(=O)c1ccc2ccccc2n1 | 0.224 |
| CN(C)CCCCNC(=O)[C@@H]1C[C@@H]2C(=O)N[C@@H](Cc3ccccc3)C(=O)N2[C@@H]1c1cccc(OCCO)c1 | 1.74 |
| COc1ccc([Si](C)(C)[C@@H]2[C@@H](CCO)O[C@]3(C(=O)N(Cc4ccc(N5CCCCC5=O)cc4)c4ccccc43)[C@H]2C)cc1 | 0.108 |
| COCCOC(=O)N1C(=O)[C@@]2(c3cc(C#CC4=CCCCC4)ccc31)[C@H](c1ccccc1OCCO)N1[C@H](c3ccccc3)[C@H](c3ccccc3)OC(=O)[C@H]1[C@@H]2C(=O)Nc1nc2ccccc2s1 | -0.0438 |
| CCCCC(=C=CC[C@@H](O)c1ccccc1OCCO)C[C@@H](O)COCc1ccccc1 | 0.75 |
| Cc1ccc(S[C@]2(C(=O)NCC(F)(F)F)CC(=O)N(Cc3ccccc3)[C@@H]2c2ccc(CO)cc2I)cc1 | 0.208 |
| O=C(NCC(F)(F)F)[C@@H]1c2ccccc2C(=O)N(Cc2cc(F)cc(C(F)(F)F)c2)[C@H]1c1ccc(CO)cc1 | 0.792 |
| C=C(CCCC)/C(=C/C[C@@H](OC(=O)c1ccncc1)c1ccccc1OCCO)c1cnc2ccccc2c1 | 0.453 |
| [N-]=[N+]=Nc1ccccc1C[C@]1(C(=O)N2CCOCC2)N=C(c2ccc(OCCCO)cc2)O[C@H]1c1ccccc1 | 0.375 |
| CCCNC(=O)[C@@H]1c2ccccc2C(=O)N(C(C)C)[C@H]1c1ccc(CO)cc1 | 0.678 |
| O=C1O[C@H](c2ccccc2)[C@H](c2ccccc2)N2[C@H]1[C@@H](C(=O)Nc1nc3ccccc3s1)[C@]1(C(=O)Nc3ccc(C#CC4(O)CCCCCC4)cc31)[C@H]2c1ccccc1OCCO | -0.744 |
| O=C1OCC=C[C@H]2OC34C=CCN(Cn5nnc6ccccc65)C(=O)[C@H]3N(CCCO)C(=O)[C@@H]4[C@@H]12 (stereo partly specified) | -0.267 |
| COC(=O)[C@@]1(Cc2ccccc2)[C@H]2c3cc(C(=O)N(C)C)n(Cc4c(CO)[nH]cc(C)c4=O)c3C[C@H]2CN1C(=O)c1ccccc1 | -0.218 |
| COC(=O)[C@@]1(Cc2ccc(OC)cc2)[C@H]2c3cc(C(=O)N(C)C)n(Cc4ccc(Cl)c(C(F)(F)F)c4)c3C[C@H]2CN1C(=O)c1ccccc1 | -0.585 |
| C=CCNC(=O)[C@H]1[C@@H]2C(=O)O[C@@H](c3ccccc3)[C@@H](c3ccccc3)N2[C@@H](c2ccc(O)cc2)[C@]12C(=O)N(C(=O)OCCOC)c1ccccc12 | -0.335 |
| CCCCCCCCCCC(O)C1C=CC2C(=O)N(C)C(=O)C2N1NC(=O)OC(C)(C)C (stereo unspecified) | -3.85 |
| NC(N)=NCCCn1cc(CNC(=O)[C@@H](N)Cc2ccccc2)nn1 | -0.531 |
| CCOC(=O)C1CCCCN1 (stereo unspecified) | -0.293 |
